In publication PMC5540273 (PLoS ONE, 2017):

Tests used:
Details in all cases: concentration: 1 μM, replicates: in singlicate; n = 1
VRK2 = test system: VRK2
WEE1 = test system: WEE1
WEE2 = test system: WEE2
WNK1 = test system: WNK1
WNK2 = test system: WNK2
WNK3 = test system: WNK3
WNK4 = test system: WNK4
YANK1 = test system: T1, YANK1
T1 construct: gene STK32A

YANK2 = test system: T2, YANK2
T2 construct: gene STK32B

YANK3 = test system: T3, YANK3
T3 construct: gene STK32C

YES = test system: T4, YES
T4 construct: gene YES1

YSK1 = test system: T5, YSK1
T5 construct: gene STK25

YSK4 = test system: T6, YSK4
T6 construct: gene MAP3K19

ZAK = test system: ZAK
ZAP70 = test system: ZAP70
p38-alpha = test system: T7, p38-alpha
T7 construct: gene MAPK14

p38-beta = test system: T8, p38-beta
T8 construct: gene MAPK11

p38-delta = test system: p38-delta
p38-gamma = test system: T9, p38-gamma
T9 construct: gene MAPK12
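Note: KINOMEscan kinase panel screen.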

SMILES | %Inh (VRK2) | %Inh (WEE1) | %Inh (WEE2) | %Inh (WNK1) | %Inh (WNK2) | %Inh (WNK3) | %Inh (WNK4) | %Inh (YANK1) | %Inh (YANK2) | %Inh (YANK3) | %Inh (YES) | %Inh (YSK1) | %Inh (YSK4) | %Inh (ZAK) | %Inh (ZAP70) | %Inh (p38-alpha) | %Inh (p38-beta) | %Inh (p38-delta) | %Inh (p38-gamma)
Cc1c(Cn2ccn3c(=O)cc(N4CCOCC4)nc23)cccc1C(F)(F)F [GSK2289044] | 0% | 0% | 0% | 0% | 0% | 14% | 0% | 9% | 1% | 31% | 3% | 0% | 43% | 8% | 0% | 0% | 0% | 12% | 12%
COc1cccc(NC(=O)NC2CCN(c3ccnc(Nc4ccc(F)cc4)n3)C2)c1 (centres unmarked) [GSK1379721] | 0% | 6% | 0% | 5% | 8% | 33% | 2% | 0% | 0% | 0% | 0% | 10% | 3% | 42% | 0% | 4% | 0% | 35% | 2%
CC(=O)Nc1nc2cnc(Nc3cc(NC(=O)c4cccc(CCC#N)c4)ccc3C)nc2s1 | 0% | 0% | 0% | 0% | 22% | 0% | 11% | 15% | 9% | 34% | 3% | 0% | 19% | 0% | 0% | 77% | 17% | 16% | 32%
CN(C)CCN(C)C(=O)c1cc(-c2ccncc2)c(-c2ccc(Cl)c(O)c2)o1.Cl.Cl [SB-710397] | 24% | 0% | 5% | 15% | 0% | 38% | 47% | 49% | 71% | 35% | 0% | 0% | 57% | 41% | 35% | 82% | 0% | 51% | 29%
Cc1ccccc1-n1cnc2c(N)ncnc21 [SKF-97510] | 0% | 1% | 0% | 0% | 0% | 0% | 0% | 0% | 0% | 0% | 11% | 9% | 0% | 9% | 0% | 0% | 0% | 0% | 15%
COC(=O)c1c(-c2ccccc2)c2cc(OC)ccc2c(=O)n1Cc1ccccc1 | 0% | 0% | 9% | 0% | 0% | 0% | 0% | 0% | 4% | 0% | 0% | 1% | 0% | 20% | 0% | 36% | 7% | 42% | 0%
Cc1cccc(-c2nc(Nc3cccc(C(N)=O)c3)c3ccccc3n2)n1 [GW876019] | 0% | 5% | 9% | 0% | 0% | 0% | 0% | 0% | 0% | 0% | 19% | 12% | 0% | 0% | 0% | 0% | 34% | 16% | 58%
Cc1cccc(-c2nc(C)cc(Nc3ccncc3)n2)n1 [GSK257997] | 0% | 9% | 2% | 6% | 6% | 6% | 0% | 10% | 0% | 5% | 15% | 8% | 0% | 0% | 0% | 9% | 0% | 51% | 6%
C[C@@H]1CCCCN1c1cc(-c2ccc3c(N)n[nH]c3c2)nc(N)n1 [GSK2258759] | 0% | 0% | 13% | 0% | 6% | 16% | 39% | 3% | 0% | 0% | 14% | 0% | 0% | 0% | 0% | 80% | 0% | 26% | 0%
Cn1ccc2ncnc(Oc3ccc(Nc4nc5ccccc5[nH]4)cc3)c21 | 0% | 0% | 19% | 0% | 0% | 0% | 0% | 0% | 0% | 2% | 0% | 0% | 14% | 0% | 0% | 5% | 0% | 16% | 0%
Cc1ccc(NC(=O)Nc2cc(C(C)(C)C)nn2-c2ccccc2)cc1 [GSK1014915] | 0% | 0% | 7% | 9% | 0% | 13% | 25% | 13% | 5% | 7% | 9% | 0% | 19% | 26% | 0% | 99.7% | 87% | 54% | 50%
